SMN2 splice up – enhancers of SMN2 splice variant expression; 2.8% of 210,000 active; HEK293 SMN2-luciferase splicing reporter, luminescence, 30-36 h; Potency, µM (series often up to 46.1 µM), inactives show at the top dose activity change, positive = activation, usual class: activators; further: % of control where 0% means no effect; nearly all actives have a fitted effect of over 55% in size
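HEK293 cells carry an SMN2 minigene-luciferase reporter in which exon 7 inclusion puts luciferase in frame. Cells were seeded at 2000 cells/well, attached for 10-12 hours, then exposed to compounds for 30-36 hours at 37C before ONE-Glo luminescence.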
Rab9 prom act – Rab9 promoter activation; AID 485297; Potency, µM (titrated, usually from 9.22 µM), for the others: at the highest dose activation, negative = inhibition, most hits filed as activators; Huh7 Rab9 promoter-luciferase reporter, luminescence, 24 h; 2.8% of 320,000 active; further: % of control where 0% means no effect; nearly all actives have a fitted effect of over 60% in size
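Rab9 promoter-driven luciferase in stably transfected Huh7 cells; 1500 cells/well rested 2 h, exposed to compound in DMSO for 24 h at 37 °C, 5% CO2. Luminescence read 10 min after adding luciferase reagent at ambient temperature.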
NPC1 prom act – NPC1 promoter activation | Huh7 NPC1 promoter luciferase reporter, 24 h | Potency, µM (highest dose often 9.22 µM), without a hit: top-dose activation, hits mostly activators | 2.4% of 320,000 active | AID 485313; further: % of control where 0% means no effect; nearly all actives have a fitted effect of over 60% in size
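Stable NPC1-promoter luciferase Huh7 line; cpd (DMSO) 24 h, 37 °C, 5% CO2; Amplite luciferase reagent 10 min RT; luminescence readout. qHTS format.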
FLuc modulator – firefly luciferase modulation, counter-screen for miR-21 project; P08659; purified FLuc, Km substrates, luminescence inhibition; Potency, µM (top dose mostly 57.5 µM), for inactives: top-dose activity change, negative = inhibition, hits mostly inhibitors; 6.9% of 360,000 active; AID 588342;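 further: plate controls were vehicle for no effect and reference inhibitor for full effect; nearly all actives have a fitted effect of over 55% in size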
Target sequence (P08659 whole entry, looked up): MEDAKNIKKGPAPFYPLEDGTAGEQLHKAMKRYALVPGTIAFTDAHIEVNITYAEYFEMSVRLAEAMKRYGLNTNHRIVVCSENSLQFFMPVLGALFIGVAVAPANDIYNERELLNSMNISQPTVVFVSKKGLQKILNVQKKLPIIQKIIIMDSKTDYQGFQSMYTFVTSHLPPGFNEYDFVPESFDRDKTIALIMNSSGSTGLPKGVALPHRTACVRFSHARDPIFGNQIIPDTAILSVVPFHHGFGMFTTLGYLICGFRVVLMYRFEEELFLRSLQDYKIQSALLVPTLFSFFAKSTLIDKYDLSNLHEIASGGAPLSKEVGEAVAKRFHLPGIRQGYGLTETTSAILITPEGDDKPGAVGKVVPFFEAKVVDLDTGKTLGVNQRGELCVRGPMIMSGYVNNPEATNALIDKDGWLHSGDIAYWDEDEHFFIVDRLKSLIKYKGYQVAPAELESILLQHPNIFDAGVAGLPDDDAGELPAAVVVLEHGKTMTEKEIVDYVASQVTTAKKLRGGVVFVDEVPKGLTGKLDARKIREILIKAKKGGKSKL
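Purified P. pyralis luciferase, 10 nM final, with Km-level 10 uM D-luciferin and 10 uM ATP in 50 mM Tris acetate pH 7.5, 10 mM Mg acetate, 0.01% Tween-20, 0.05% BSA; 6-point qHTS titration about 60 µM downward; luminescence read.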
ELG1 genotox – induces genotoxicity in HEK293T cells with luciferase-tagged ELG1. HEK293T ELG1-luciferase reporter, luminescence, 16 h. Potency, µM (highest dose often 46 µM), for inactives: at the top dose activity change, positive = activation, usual class: activators. 1.3% of 330,000 active; further: % of control where 0% means no effect; nearly all actives have a fitted effect of over 60% in size
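HEK293T cells expressing luciferase-tagged ELG1 were treated with compound or DMSO for 16 hr at 37°C. Luciferase activity was then read after 30 min with ONE-Glo at room temperature; rising signal flags genetic stress.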
Luc counter – Kinase-Glo luciferase inhibition (counter-screen) | Potency, µM (doses to about 38.3 µM), for inactives: at the top dose activity change, negative = inhibition, actives largely listed as inhibitors | 0.28% of 200,000 active | Kinase-Glo luciferase, ATP luminescence, 8 min; further: on the % scale 0 is the no-effect control and ±100 the full control effect; nearly all actives have a fitted effect of over 60% in size
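Compounds were added to a substrate mix at pH 7.2 (50 mM imidazole, 10 uM ATP, within the enzyme's linear range), followed by Kinase-Glo detection reagent; luminescence was measured after 8 minutes at ambient temperature.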
* marks the source's active call; other numbers are inactive results; ? = inconclusive; nt = not tested or not shown; [ ] = remark or other dose. Sampled rows, rich in hits. Any-hit rate of the full collection: about 7.5%. The call rests on the fitted dose curve; in most records, active means well fitted curve in the direction sought with a large enough effect; inconclusive means small, poorly fitted or top-dose-only effect, or another doubt; inactive means no such curve, though single readings can be large; an effect the other way counts as inactive or inconclusive. Potency means the concentration at half of the fitted maximal effect.

SMILES | SMN2 splice up | Rab9 prom act | NPC1 prom act | FLuc modulator | ELG1 genotox | Luc counter
COc1ccccc1-c1cc(C(=O)Nc2ccccc2C(F)(F)F)no1 | -7% | nt | nt | 0% | nt | nt
CCOC(=O)c1c(S(=O)(=O)N2CCC(C(=O)Nc3cccc(C)n3)CC2)c(C)n(C)c1C | nt | nt | nt | -2% | nt | nt
Cn1c(Cl)c(/C=N/OC(=O)c2ccccc2Cl)c2ccccc21 | -1% | -1% | 2% | 6.7µM* | -2% | 3%
COc1ccc(/C=C/c2ccc3ccccc3[n+]2C)cc1OC | nt | -11% | -4% | 17µM* | ? | nt
CCCCCNC(=O)c1ccc2c(c1)ncn2-c1cccc(C)c1 | nt | nt | nt | -11% | nt | nt
O=C(c1cccc(F)c1)N1CCc2ccccc21 | 13% | -5% | -2% | 2% | -4% | 0%
O=C(NCc1ccc(-c2nc3ccccc3s2)cc1)c1cc2ccccc2o1 | nt | 2% | 1% | ? | 12% | nt
COC(=O)CCN1CCc2cc(N=Nc3ccc([N+](=O)[O-])cc3)ccc21 | nt | 1.1µM* | 1.1µM* | 0.67µM* | ? | nt
O=C(OCC(=O)N(C1CCCCC1)C1CCCCC1)c1ccc(O)cc1 | nt | 3% | -2% | 4% | -2% | nt
CC1=NN(c2ccc([N+](=O)[O-])cc2)C(=O)C1[N+](=O)[O-] (stereo unspecified) | 8% | nt | nt | nt | nt | ?
COc1ccccc1N1CCN(/N=C\c2ccc(C)o2)CC1 | 11µM* | 3.2µM* | 3.5µM* | 21µM* | ? | -3%
O=C(O)c1ccc(N/N=C/c2cc(Br)cs2)cc1 | nt | 0.1µM* | 0.089µM* | 0.24µM* | ? | nt
COc1cccc(/C=N/Nc2ncc(C)c(=O)[nH]2)c1OC | nt | 0% | -3% | 0% | 10% | nt
COc1ccccc1NCC(=O)c1ccc(Cl)cc1 | nt | 10% | 1% | 17µM* | 0% | nt
Cc1ccc(NC(=O)C2COc3ccccc3O2)cc1 (stereo unspecified) | nt | 3.5µM* | 2.8µM* | 24µM* | ? | nt
Cc1ccc(C(=O)NCC(=O)NC23CC4CC(CC(C4)C2)C3)cc1 | nt | ? | 26% | -19% | 16µM* | nt
CCS(=O)(=O)n1nc(-c2ccc(Cl)cc2)nc1SCc1ccccc1 | 14µM* | ? | 29% | 15µM* | 17% | -1%
CCOC(=O)c1cnc2c(ccc3ccccc32)c1NCCCN(C)C | nt | 5% | -4% | 7.6µM* | ? | nt
O=c1[nH]c(N/N=C/c2ccc(O)cc2)nc2ccccc12 | 22µM* | 2.2µM* | ? | 11µM* | 21µM* | 0%
Cc1ccc(SCC(=O)NCC2CCCO2)cc1 (stereo unspecified) | nt | 6% | 4% | -6% | 4% | 2%
COc1ccc(C(=O)Nn2cnc3scc(-c4cccs4)c3c2=O)c(O)c1 | 13µM* | 2.5µM* | 2.8µM* | 15µM* | 7.3µM* | 1%
COC(=O)COc1ccc(C)cc1-n1nc2ccccc2n1 | nt | -4% | -1% | -7% | 0% | 0%
CCn1c(SCC(N)=O)nnc1-c1cc2c(C)nn(-c3ccccc3)c2s1 | -7% | 0% | 6% | 15µM* | 1% | -1%
c1coc(-c2nnc(NC3=NCCC3)o2)c1 | 13µM* | 3.5µM* | ? | 19µM* | 16µM* | -20%
CC(Cc1cccs1)NC(=O)Nc1ccccc1 (stereo unspecified) | -12% | 19% | 20% | ? | 6% | 0%
SMILES | SMN2 splice up | Rab9 prom act | NPC1 prom act | FLuc modulator | ELG1 genotox | Luc counter
O=c1c2sc3ccccc3c2n(Cc2ccccc2)c(=O)n1CCc1ccccc1 | 3% | nt | nt | -6% | nt | nt
Cc1cc(/C=N/n2c(COc3ccccc3C)nc3ccccc3c2=O)c(O)c([N+](=O)[O-])c1 | -97% | 1% | 5% | 24µM* | 12% | -7%
CCCC(=O)Nc1ccc(-c2csc(-c3cccnc3)n2)cc1 | nt | ? | 13% | ? | -4% | nt
CC(=O)Nc1cccc(Cn2cccn2)c1 | 8% | -6% | 0% | 1% | 13% | -2%
O=C(N/N=C/c1c(Cl)cccc1Cl)c1cccc(F)c1 | -3% | 24% | 12% | -7% | 17% | -1%
O=[N+]([O-])c1ccc(C(O)CSC(=S)N2CCCCC2)cc1 (stereo unspecified) | nt | 25% | 2.8µM* | 17µM* | 17% | nt
CC(=O)c1ccc(NC(=O)CSc2nc(-c3cccc(F)c3)nc3c2c(=O)n(C)c(=O)n3C)cc1 | nt | nt | nt | -3% | nt | nt
CN(c1ccccc1)c1ccc(/C=C/[N+](=O)[O-])cc1 | -84% | 17% | 9% | 11µM* | -6% | -4%
O=CN1CCc2c([nH]c3ccccc23)C1c1cccc2cccnc12 (stereo unspecified) | -7% | nt | nt | nt | nt | -1%
O=C(O/N=C1\CCCc2ccccc21)c1ccc(F)cc1 | 12% | -4% | 7% | 0.21µM* | ? | -16%
O=c1c(-c2cccs2)nc2cnc(Oc3cccc(Cl)c3)nc2n1C[C@H]1CCCO1 | -38% | nt | nt | nt | nt | -4%
Cc1cccc(C)c1-n1c(C)cc(/C=N/NC(=O)CSc2ncccn2)c1C | -5%[1.84 µM] | -2% | 2% | ? | 9% | 1%
COc1ccc(/C=N/NC(=O)c2cccc(C(=O)N/N=C/c3ccc(OC)cc3)n2)cc1 | nt | 25% | 15% | 0.3µM* | ? | nt
O=C(CN1C(=O)CCc2cc(S(=O)(=O)N3CCOCC3)ccc21)NCc1ccc(F)cc1 | nt | nt | nt | -4% | nt | nt
CCCCOC(=O)Nc1cccc(C(=O)OCC)c1 | ? | 0.32µM* | 0.22µM* | ? | ? | -3%
Cc1ccc(-n2ncc(C(=O)N3CCN(Cc4ccccc4)CC3)c2C2CCN(C(=O)OC(C)(C)C)CC2)c(C)c1 | nt | nt | nt | 6% | nt | nt
N#C/C(=C\c1cccs1)C(=O)c1ccccc1 | nt | 8% | 2% | 15µM* | 4% | nt
Cc1cc2c(cc1S(=O)(=O)Nc1cccc(Cl)c1C)n(C)c(=O)c(=O)n2C | nt | nt | nt | -3% | nt | nt
CC(C)(C)NC[C@H](O)c1cc(O)cc(O)c1 | 15%[20.6 µM] | nt | nt | nt | nt | -7%[17.1 µM]
Cc1ccc(O)c(-c2cc(-c3ccc(F)cc3)no2)c1 | nt | -33% | -33% | 0.95µM* | 2.1µM* | nt
CC(C)C(=O)Nc1nc(-c2ccccc2)ns1 | 2.2µM* | 2.8µM* | 3.5µM* | 15µM* | ? | 1%
COc1cccc(CN(C(=O)c2ccc([N+](=O)[O-])cc2)C2CCS(=O)(=O)C2)c1 (stereo unspecified) | nt | 0% | 2% | 4% | 1% | nt
COc1cccc(NC(=O)c2ccc3nc(C)sc3c2)c1 | nt | 1.1µM* | 1.6µM* | 11µM* | 23µM* | nt
O=C(NCCSCc1ccccc1Cl)C1CCN(S(=O)(=O)Cc2ccccc2)CC1 | nt | nt | nt | -6% | nt | nt
CCSc1nnc2c(n1)OC(c1ccc(OC)c(OC)c1)N(C(C)=O)c1ccccc1-2 (stereo unspecified) | -6% | nt | nt | 0% | nt | nt
O=C(CN(Cc1ccco1)C(=O)CNS(=O)(=O)c1ccccc1)NCc1ccc(F)cc1 | -5% | 20% | 16% | 6% | 18µM* | 1%
Cc1ccnc(NC(=O)c2ccc(Cl)c(S(=O)(=O)N3CCCC3)c2)c1 | nt | ? | ? | 19µM* | ? | nt
NCCC[C@@H](CC(=O)N[C@@H]1CCCC[C@H]1C(=O)N[C@H](CC(=O)N[C@@H](CCC(=O)O)CC(=O)O)Cc1c[nH]c2ccccc12)NC(=O)C[C@H](Cc1ccccc1)NC(=O)[C@@H]1CNCC[C@H]1N | -1% | nt | nt | nt | nt | -1%

Screening data from PubChem BioAssay.
